Assay outcomes: PubChem BioAssay, several laboratories
CYP2C19 inhib – inhibitors of human CYP2C19; P33261; CYP2C19 Supersomes, luciferin-H EGE luminescence, 30 min; inhibition, % at 5 µM; actives 21% (n = 96,000); AID 778;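 active means CYP2C19 inhibition above a set limit at 5 µM in the primary screen, cut at about 50% in these data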;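 further: plate controls were negative control wells for no effect and 2.5 mM tranylcypromine positive control for full effect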
CYP2C9 inhib – blocks human cytochrome P450 2C9. P11712. inhibition, % at 5 µM. AID 777. CYP2C9 Supersomes, luciferin-H conversion, luminescence. actives 20% (n = 96,000);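 active means blocking of liver enzyme CYP2C9 beyond about 50% at 5 µM, limit read from the data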
Target sequence (P11712 whole entry, looked up): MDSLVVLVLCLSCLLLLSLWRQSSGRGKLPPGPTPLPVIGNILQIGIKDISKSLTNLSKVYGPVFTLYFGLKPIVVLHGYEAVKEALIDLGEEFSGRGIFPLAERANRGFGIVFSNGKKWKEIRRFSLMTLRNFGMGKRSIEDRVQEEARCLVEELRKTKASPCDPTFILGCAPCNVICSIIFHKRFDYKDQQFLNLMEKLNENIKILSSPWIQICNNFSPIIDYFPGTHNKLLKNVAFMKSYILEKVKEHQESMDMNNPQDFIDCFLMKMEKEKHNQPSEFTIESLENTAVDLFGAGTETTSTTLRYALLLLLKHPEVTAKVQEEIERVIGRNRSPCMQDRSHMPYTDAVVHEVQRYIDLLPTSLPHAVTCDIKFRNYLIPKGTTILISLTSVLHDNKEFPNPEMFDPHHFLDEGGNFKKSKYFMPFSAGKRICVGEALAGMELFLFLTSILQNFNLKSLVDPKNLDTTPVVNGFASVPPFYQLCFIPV
CYP2C9 activ – activators of human CYP2C9; P11712; recombinant CYP2C9, luciferin-H conversion, luminescence; active compounds read high; factor 1 = untreated enzyme, 0 = blocked; activation factor at 5 µM; actives 1.4% (n = 96,000); AID 1024;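 active means activation factor of 2 or more for CYP2C9 at a 5 µM dose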;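 further: 0 = sulfaphenazole-blocked wells and 1 = vehicle-only wells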
Measles CPE – protection of cells from measles virus | AID 841 | Measles virus-infected cells, CPE protection, absorbance | protection (pct of control), % at 4 µM | actives 1.5% (n = 140,000); in the data active means protection mostly above about 24%, no sharp cut-off; inactive means mostly below about 26%
CYP2C19 act – increases human CYP2C19 enzyme activity | activation factor at 5 µM | AID 1025 | 96,000 tested, under 10 active | recombinant CYP2C19, luciferin-H EGE luminescence; active compounds read high; 0 = fully inhibited enzyme, 1 = untreated enzyme | P33261;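 active means activation factor of at least 2 at 5 µM in the primary screen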;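 further: 0 = wells with 2.5 mM tranylcypromine and 1 = vehicle-only wells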
Numbers without * were called inactive; . = not tested or not shown. The list is not random: actives were taken first. Their share in the collection is about 22%.

SMILES | CYP2C19 inhib | CYP2C9 inhib | CYP2C9 activ | Measles CPE | CYP2C19 act
O=C1CCCc2sccc2N1 | 5 | -1 | 1 | 7 | 1
CC(NC(=O)c1cccc(F)c1)C(c1cccs1)N1CCN(C)CC1 (stereo not drawn) | 9 | 6 | 0.9 | 2 | 0.9
O=C(CSc1nnc(-c2ccc(Br)cc2)o1)Nc1cccc2ccccc12 | 70* | 74* | 0.3 | 20 | 0.3
COC(=O)Cc1ccc(NC(=S)N2CCN(c3cccc(O)c3)CC2)cc1 | . | . | . | 24 | .
O=C(NCC(c1cccnc1)N1CCN(c2ccc(F)cc2)CC1)c1cccc(Cl)c1 (stereo not drawn) | 45 | 52* | 0.5 | 6 | 0.6
CCCc1cc(=O)[nH]c(SCC(=O)N2CCN(S(=O)(=O)c3ccc4ccccc4c3)CC2)n1 | . | . | . | 17 | .
Cn1c(=O)n(C)c2cc([N+](=O)[O-])c(N3CCN(S(=O)(=O)c4ccc(C(C)(C)C)cc4)CC3)cc21 | 29 | 62* | 0.4 | 8 | 0.7
CCOC(=O)c1ccccc1NC(=O)c1ccccc1SC | 14 | -64 | 1.6 | 0 | 0.9
O=C(NCCN1CCOCC1)c1csc2c1CCCC2 | -9 | -12 | 1.1 | 5 | 1.1
CCn1c(-c2ccccc2Cl)nn(CC(=O)Nc2ccc(OC)cc2)c1=S | 56* | 60* | 0.4 | 6 | 0.4
CC(C)(C)OC(=O)N1CCC(C(=O)N[C@@H](Cc2ccccc2)C(=O)O)CC1 | -17 | 9 | 0.9 | 5 | 1.2
CCOc1ccccc1Nc1nnc(SCC(=O)Nc2cccc(S(=O)(=O)NC3=NCCCCC3)c2)s1 | . | . | . | 7 | .
CCC(=O)N1C(C(=O)N2CCCC2)CSC1c1ccc(OC)cc1 (stereo not drawn) | . | . | . | 8 | .
COC(=O)C1=C(C)N(CC2CCCO2)C(=O)C1 (stereo not drawn) | 17 | 24 | 0.8 | 20 | 0.8
C=CCn1c(C(C)NC(=O)c2ccccc2)n[nH]c1=S (stereo not drawn) | 62* | 4 | 1 | 2 | 0.4
CCOC(=O)C1=C(N)n2c(s/c(=C\c3cccnc3)c2=O)=C(C(=O)OCC)C1c1cccnc1 (stereo not drawn) | 63* | 70* | 0.3 | . | 0.4
O=C(Nc1ccc2c(c1)OCO2)C1Cc2ccccc2CN1S(=O)(=O)c1cccs1 (stereo not drawn) | 56* | 72* | 0.3 | 15 | 0.4
Cc1ccc(-c2nn(-c3ccccc3)cc2C(=O)N2CCOCC2)cc1 | 54* | 71* | 0.3 | 18 | 0.5
Cc1cc(=O)[nH]c(SCc2nnc(-c3ccccc3)o2)n1 | 0 | -5 | 1.1 | 7 | 1
O=C(c1ccc(Cl)nc1)N1CCc2ccccc2C1 | 98* | 47 | 0.5 | 12 | 0
CCCCNc1nc(N(C)c2ccccc2)nc(-n2ccnc2)n1 | 85* | 84* | 0.2 | 12 | 0.1
CCOC(=O)CN1C(=O)C(C)(C)Oc2ccc(C(=O)Nc3ccccc3OC)cc21 | 82* | 32 | 0.7 | 12 | 0.2
Cc1ccc(-c2nnc(SCC(=O)CC(=O)Nc3ccccc3)n2-c2ccccc2)cc1 | 3 | 20 | 0.8 | 2 | 1
COc1ccccc1NC(=O)CCC(=O)Nc1ccccc1OC | 7 | -210 | 3.1* | 2 | 0.9
Cc1ccccc1NC(=S)NC1CC2CCC(C1)N2Cc1ccco1 (stereo not drawn) | -8 | -6 | 1.1 | 3 | 1.1
SMILES | CYP2C19 inhib | CYP2C9 inhib | CYP2C9 activ | Measles CPE | CYP2C19 act
COc1cccc(C2C3=C(CC(C)(C)CC3=O)Nc3cc4c(cc32)OCO4)c1 (stereo not drawn) | 72* | 93* | 0.1 | 12 | 0.3
COc1ccc(/C(N)=N/OC(=O)c2cccc([N+](=O)[O-])c2)cc1 | -9 | -6 | 1.1 | 15 | 1.1
COc1cc(O)c(CCC(=O)c2cc(OC)c(OC)c(OC)c2)c(OC)c1 | . | . | . | 8 | .
Cc1ccc(NS(=O)(=O)c2ccc3c(c2)oc(=O)n3C)cc1F | 56* | 76* | 0.2 | 45* | 0.4
C/C(=N/NC(=O)c1ccccn1)c1ccco1 | 57* | 19 | 0.8 | 3 | 0.4
Cc1ccc(C)c(N2CN(Cc3ccco3)CNC2=S)c1 | . | . | . | 5 | .
COCCCNc1ncnc2nc[nH]c12 | -6 | -3 | 1 | 19 | 1.1
CCCCN(N=Nc1nonc1OC)c1nonc1OC | 85* | 73* | 0.3 | 6 | 0.1
CC(=O)Nc1ccc(NC(=O)COc2ccc(Br)cc2C)cc1 | . | . | . | 6 | .
Cc1cc(Cl)ccc1OCC(=O)NCCCn1ccnc1 | . | . | . | 8 | .
S=C(Nc1ccc2snnc2c1)N1CCN(c2ccccn2)CC1 | 26 | 18 | 0.8 | 5 | 0.7
CCOC(=O)c1ccc(N2Cc3ccccc3C2=N)cc1 | 42 | 85* | 0.2 | 9 | 0.6
CC(=C/c1ccccc1)/C=N/n1cnnc1 | 94* | 14 | 0.9 | 13 | 0.1
CC1CCCC(NC(=O)COC(=O)Cc2cn3ccsc3n2)C1C (stereo not drawn) | 33 | 22 | 0.8 | 12 | 0.7
Cc1noc(/C=C/N(C)C)c1S(=O)(=O)N1CCc2ccccc21 | 67* | 48 | 0.5 | 22 | 0.3
Cc1cccc(OC2(c3ccccc3)OC(=O)c3ccccc32)c1C (stereo not drawn) | 44 | 83* | 0.2 | 12 | 0.6
O=C(Nc1ccccc1-c1nc2ccccc2s1)c1cccnc1Cl | 1 | 12 | 0.9 | . | 1
COc1ccc(C2(O)CCN(C(=O)NC3CCCCC3)CC2)cc1 | -9 | -1 | 1 | 6 | 1.1
Cc1ccccc1NC(=O)c1cccc(OCc2c(C)noc2C)c1 | 24 | 20 | 0.8 | 20 | 0.8
Cc1ccc([N+](=O)[O-])cc1N(CC(=O)Nc1ccc(S(=O)(=O)Nc2cccc(C(F)(F)F)c2)cc1)S(C)(=O)=O | . | . | . | 13 | .
Cc1ccc(CN(c2ccc(C(=O)N3CCOCC3)cc2)S(C)(=O)=O)cc1 | 13 | 15 | 0.9 | 4 | 0.9
O=c1c2ccccc2nc(SCc2cn3ccsc3n2)n1-c1ccccc1 | 84* | 94* | 0.1 | 17 | 0.2
Brc1ccc(CSc2ncnc3nc[nH]c23)cc1 | 56* | 19 | 0.8 | 18 | 0.4
O=C1c2ccccc2C(=O)N1CC1CCCO1 (stereo not drawn) | 11 | 4 | 1 | 4 | 0.9
Fc1ccc(C2CC(c3ccc(F)cc3)n3ncnc3N2)cc1 (stereo not drawn) | 97* | 69* | 0.3 | 23 | 0
CCOC(=O)N1CCC(c2cc(=O)n3[nH]c(-c4ccccc4)cc3n2)CC1 | -8 | 66* | 0.3 | 7 | 1.1
